According to PubChem BioAssay (EPA / NIEHS):
More than one record can exist for a structure, and the calls need not agree. Activity calls are given as the source filed them. How the source made its calls: active means hit-call score of the fitted dose curve at least 0.9, where 1 is the maximum; inactive means score below 0.9.

Experiment: ATG_CRE_CIS: Attagene CIS-FACTORIAL HepG2 Assay for human cAMP Responsive Element (CRE) binding protein 3 (AID 2282926)
Conditions: HepG2 CRE cis-reporter, Attagene multiplexed mRNA; actives raise or lower the signal
Protocol: ATG_CIS is a cell-based, multiplexed-readout assay that uses HepG2, a human liver cell line, with measurements taken at 24 hours after chemical dosing in a 24-well plate.ATG_CRE_CIS is one of 52 assay component(s) measured or calculated from the ATG_CIS assay. It is designed to make measurements of mRNA induction, a form of inducible reporter, as detected with fluorescence intensity signals by Reverse transcription polymerase chain reaction (RT-PCR) and Capillary electrophoresis technology.Data from the assay component ATG_CRE_CIS was analyzed into 1 assay endpoint. This assay endpoint, ATG_CRE_CIS, was analyzed with bidirectional fitting relative to DMSO as the negative control and baseline of activity. Using a type of inducible reporter, measures of mRNA for gain or loss-of-signal activity can be used to understand the reporter gene at the transcription factor-level as they relate to the gene CREB3. Furthermore, this assay endpoint can be referred to as a primary readout, because this assay has produced multiple assay endpoints where this one serves a reporter gene function. To generalize the intended target to other relatable targets, this assay endpoint is annotated to the dna binding intended target family, where the subfamily is basic leucine zipper.
Human liver HepG2 cells are transiently transfected with multiple reporter transcription units (MRTUs) in 6-well plates using FuGene 6 reagent (Roche; 3 ml FuGene/1 mg DNA). The MRTU constructs are regulated by a cis-regulating element (promoter). […] A major difference between the CIS and TRANS system is that in CIS activities of endogenous TFs are measured, whereas the TRANS assay evaluates changes in activities of exogenous, chimeric NR-Gal4 proteins. […] At the end of 24 hour incubation, total RNA was isolated using TriZol reagent (Invitrogen). The isolated RNA is then reverse-transcribed using oligo(dT) primer and Mo-MLV reverse transcriptase (Invitrogen) with DNAse I (Ambion) treatment for 30 min. The one-tenth of the produced cDNA was amplified by PCR using Taq DNA polymerase (Invitrogen) and two reporter sequence-specific primers. The PCR products were fluorescently labeled by primer extension with 6-arboxyfluorescein (6-FAM) 5'-labeled reporter sequence-specific primer (2 min at 95 C, 20 s at 68 C and 10 min at 72 C) and these products were digested with 5U of HpaI (New England Biolabs) for 2h at 37 C. The fragments were purified using Qiaquick PCR columns (Qiagen), analyzed on an ABI 3130xL genetic analyzer (Applied Biosystems) with peak positions identified by using a set of X-rhodamine (ROX)-labeled MapMarker1000 molecular weight standards (BioVentures). The raw capillary electrophoresis data was processed using Attagraph software (Attagene).

Compound	outcome	AC50
CC(=O)OC(c1ccccc1)C(Cl)(Cl)Cl (stereo unspecified)	inactive	–
CC(C)c1ccc(CO)cc1	inactive	–
NC(=S)Nc1ccccc1	inactive	–
CC(C)(OO)c1ccccc1	inactive	–
CC1CN1P(=O)(N1CC1C)N1CC1C (stereo unspecified)	inactive	–
N#CN=C(N)N	inactive	–
CCOP(=O)(CN(CCO)CCO)OCC	inactive	–
CC(=O)c1cc(C(C)(C)C)cc2c1CCC2(C)C	–	100 µM (active)
O=[N+]([O-])c1ccc2c3c(cccc13)CC2	inactive	–
O=Cc1cccc(Oc2ccccc2)c1	inactive	–
CCCCCCCCCl	inactive	–
COC[C@H](C)N(C(=O)CCl)c1c(C)csc1C	inactive	–
C=C(C)C#N	inactive	–
CCC[CH2][Sn]([Cl])([Cl])[Cl]	inactive	–
Oc1cccc2cccnc12	inactive	–
Clc1ccc(COC(Cn2ccnc2)c2ccc(Cl)cc2Cl)cc1 (stereo unspecified)	inactive	–
CCCCCCCCSC(=O)Oc1cc(Cl)nnc1-c1ccccc1	inactive	–
Cl/C=C/Cl	inactive	–
N#CCc1ccc(Cl)cc1	inactive	–
CCCCOCCOC(C)=O	inactive	–

Compound	outcome	AC50
Cc1cc(=O)[nH]o1	inactive	–
C=C(C)C(=O)[O][Sn]([CH2]CCC)([CH2]CCC)[CH2]CCC	inactive	–
CC(C)(c1ccccc1)c1ccc(O)c(C(C)(C)c2ccccc2)c1	–	2.2 µM (active)
CCOP(=S)(OCC)SCSP(=S)(OCC)OCC	inactive	–
COP(=O)(OC)OC	inactive	–
CCOC(=O)Nc1cccc(OC(=O)Nc2ccccc2)c1	inactive	–
CCCCCCCCc1ccc(O)cc1	inactive	–
CC(=[OH+])/C=C(/C)[O-].CC(=[OH+])/C=C(/C)[O-].CC(=[OH+])/C=C(/C)[O-].[Al]	inactive	–
C=CC(=O)N(C)C	inactive	–
O=C(c1ccccc1)C(Cl)Cl	inactive	–
CC(C)(C)c1cc(O)ccc1O	–	151 µM (active)
OCc1ccco1	inactive	–
Clc1nc(Cl)nc(Cl)n1	inactive	–
O=C(Nc1ccc2[nH]ccc2c1)c1cc2cc(F)ccc2n1Cc1cccc(F)c1	inactive	–
Cn1sc(Cl)cc1=O	inactive	–
Nc1ccc(-c2ccc(N)c(Cl)c2)cc1Cl	inactive	–
CC(=O)C(Cl)C(=O)N(C)C (stereo unspecified)	inactive	–
O=P(O)(O)CN(CP(=O)(O)O)CP(=O)(O)O	inactive	–
Nc1ncc([N+](=O)[O-])s1	inactive	–
C[C@@H]1C[C@@H]([C@H](O)CC2CC(=O)NC(=O)C2)C(=O)[C@@H](C)C1	inactive	11.1 µM (active)
